Compound activity as filed in PubChem.
HepG2 tox: kills HepG2 cells in TGF-b inhibitor counter-screen. HepG2 CAGA-GFP viability, ATP luminescence, 18 h. Potency, µM (doses to about 46.1 µM), most hits filed as cytotoxic. AID 588856. actives 0.76% (n = 410,000)
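CellTiter-Glo luminescence gave cytotoxicity after 18 hours at 37 degrees C. The cells were HepG2 CAGA-GFP in 1% FBS DMEM, stimulated with 500 pg/mL TGF-beta after compound addition. %Activity was normalised to no-cell wells (complete cell-killing) and DMSO (no toxicity), and curves were fitted and classified.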
TGFb SMAD3 inh: inhibitors of TGF-b signaling | Potency, µM (highest dose often 46.1 µM), hits mostly inhibitors | AID 588855 | actives 1.2% (n = 410,000) | HepG2 CAGA-GFP TGF-b/SMAD3 reporter, GFP fluorescence, 18 h; TGF-beta stimulated, 500 pg/mL final; further: nearly all actives have a fitted effect of over 65% in size
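GFP signal (ex488/em500-530) from TGF-beta-stimulated HEPG2 CAGA-GFP cells, 500 pg/mL final, 18 h at 37 degrees C in DMEM plus 1% FBS, normalized to unstimulated and DMSO-stimulated controls.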
TDP1 cell CPT: DT40-hTDP1 cell growth loss with CPT; chicken DT40 Tdp1-/-;hTDP1 cells + 20 nM CPT, ATP luminescence, 48 h; Potency, µM (series often up to 46.2 µM), most hits filed as inhibitors; actives 12% (n = 420,000); AID 686979; further: nearly all actives have a fitted effect of over 55% in size
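Cell growth measured by CellTiter-Glo luminescence after a minimum 48 h, 37 C compound exposure with 20 nM CPT in Tdp1-knockout DT40 cells stably expressing hTDP1, seeded 400/well; qHTS titration format.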
ATXN viability: cell viability loss in ATXN counter-screen; Potency, µM (titrated, usually from 56.7 µM), hits mostly cytotoxic; S2 cells (HEK-293 line with an ATXN2-luciferase reporter) viability, CellTiter-Fluor protease fluorescence, 24 h; AID 651635; actives 0.49% (n = 400,000); further: nearly all actives have a fitted effect of over 40% in size
TDP1 cell noCPT: qHTS for Inhibitors of human tyrosyl-DNA phosphodiesterase 1 (TDP1): qHTS in cells in absence of CPT; actives 15% (n = 420,000); AID 686978, 2013; Potency, µM (series often up to 46.2 µM), usual class: inhibitors; DT40 Tdp1-/- hTDP1 cells, no CPT, ATP luminescence, 48 h; further: nearly all actives have a fitted effect of over 55% in size
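Readout: luminescence from CellTiter-Glo after 30 min in the dark at RT. Cells: DT40 Tdp1-/- with stable hTDP1, 400/well. Exposure: compounds alone, ≥48 hr, 37 °C.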
ATXN2 expr inh: reduces ATXN2 reporter expression in HEK-293 cells | HEK-293 ATXN2-luciferase reporter, luminescence, 24 h | Potency, µM (top dose mostly 57 µM), actives largely listed as inhibitors | actives 0.72% (n = 360,000) | AID 1745845; further: nearly all actives have a fitted effect of over 55% in size
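qHTS (up to 57 uM final) was run with 24 h compound exposure of reporter cells at 37 °C. Each well was multiplexed: SteadyGlo luminescence measured ATXN2-luciferase expression after a fluorogenic Gly-Phe-AFC viability readout (25 uM final).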
Large screens that a line does not name were inactive. Most compounds without a hit are left out; they make up all but 17% or so of the library. The call rests on the fitted dose curve; in most records, active means well fitted curve in the direction sought with a large enough effect; inconclusive means small, poorly fitted or top-dose-only effect, or another doubt; inactive means no such curve, though single readings can be large; an effect the other way counts as inactive or inconclusive.

Cc1ccc(NC(=O)NCc2nc3ccccc3n2C)cc1	TDP1 cell CPT inconclusive, TDP1 cell noCPT 23µM, ATXN2 expr inh inconclusive
Cc1ccc(-n2cccn2)c(CN2CCCC(C(=O)c3ccc4c(c3)OCO4)C2)c1 (stereo unspecified)	TDP1 cell CPT inconclusive, TDP1 cell noCPT inconclusive, ATXN2 expr inh inconclusive
CCNC(=O)C1(C)CCCN(C(=O)COCc2ccccc2)C1 (stereo unspecified)	none
Cc1ccc(N=Nc2ccc3ccccc3c2O)cc1	TDP1 cell CPT inconclusive, ATXN viability inconclusive, TDP1 cell noCPT inconclusive
CN(C)c1ccc(C=O)cc1[N+](=O)[O-]	none (no result: ATXN viability, ATXN2 expr inh)
O=C(O)CSc1nc(-c2cccs2)cc(C(F)(F)F)n1	none
CCc1ccc(C2=NN(CCC(=O)NCc3cccs3)C(=O)CC2)cc1	TGFb SMAD3 inh inconclusive, TDP1 cell CPT inconclusive, TDP1 cell noCPT inconclusive (no result: ATXN2 expr inh)
NS(=O)(=O)c1ccc(Sc2ccc3ccccc3c2)nc1	TGFb SMAD3 inh inconclusive, TDP1 cell CPT inconclusive, TDP1 cell noCPT inconclusive
FC(F)(F)c1cccc(-c2ccc(/C=N/Nc3nncc(-c4ccccc4)n3)o2)c1	TDP1 cell CPT inconclusive, TDP1 cell noCPT 9.2µM (no result: ATXN2 expr inh)
Cc1cc(Br)ccc1SCC(=O)N1CCN(S(=O)(=O)c2ccccc2)CC1	TDP1 cell CPT inconclusive, TDP1 cell noCPT inconclusive
CN(C)c1ccc(CNC(=O)c2cnc3sc(N4CCOCC4)nn3c2=O)cc1	none (no result: ATXN viability, ATXN2 expr inh)
Cc1cc(C(=O)OCC(=O)Nc2ccc(F)cc2F)c(C)o1	none
Cc1nc(Cc2nnc(SCC(=O)N3c4ccccc4NC(=O)C3(C)C)o2)cs1	TDP1 cell noCPT 16µM (no result: ATXN2 expr inh)
CC(C)(C)CNC(=O)c1cccc2c1C(=O)c1ccc(-c3cc4ccccc4o3)cc1S2(=O)=O	TDP1 cell CPT 16µM, TDP1 cell noCPT inconclusive
O=[N+]([O-])c1ccc(N2CCN(S(=O)(=O)c3ccc(Cl)c(Cl)c3)CC2)cc1NCCN1CCOCC1	TDP1 cell CPT inconclusive, TDP1 cell noCPT 8.2µM, ATXN2 expr inh inconclusive
Cc1ccc(C)c(NC(=O)c2cc(S(=O)(=O)N3CCCCCC3)ccc2F)c1	TGFb SMAD3 inh inconclusive, TDP1 cell CPT 16µM, TDP1 cell noCPT inconclusive
COc1ccc(-c2noc(Cn3c(=O)c4ccccc4n(CC(=O)Nc4cccc(OC)c4)c3=O)n2)cc1	TDP1 cell CPT inconclusive, TDP1 cell noCPT 20.6µM
C[C@H]1C[C@@H]2[C@H]([C@@H](O)C[C@@]3(C)[C@H]2CC[C@]3(O)C(=O)CO)[C@@]2(C)C=CC(=O)C=C12	none
O=C(CN1Cc2ccccc2OC(c2ccsc2)C1)N1CCN(Cc2ccc3c(c2)OCO3)CC1 (stereo unspecified)	TDP1 cell noCPT 23µM (no result: HepG2 tox, TGFb SMAD3 inh, ATXN2 expr inh)
CCOc1ccc(CNC(=O)c2ccc(Sc3ccc(C)cc3)c(N)c2)cc1OC	TGFb SMAD3 inh inconclusive, TDP1 cell CPT inconclusive, TDP1 cell noCPT inconclusive (no result: ATXN viability, ATXN2 expr inh)
CSc1cccc(NC(=O)/C=C/c2ccco2)c1	TDP1 cell CPT 23µM, TDP1 cell noCPT inconclusive
COc1ccc(CNC(=O)C2CCN(C(=O)N3CC(C)Oc4ccc(C)cc43)CC2)cc1 (stereo unspecified)	TDP1 cell CPT inconclusive, TDP1 cell noCPT inconclusive (no result: ATXN viability, ATXN2 expr inh)
O=C(COC(=O)c1ccccc1C(=O)c1ccc(Cl)c([N+](=O)[O-])c1)NC1CCCCCC1	TGFb SMAD3 inh inconclusive, TDP1 cell CPT inconclusive, TDP1 cell noCPT 23µM, ATXN2 expr inh inconclusive (no result: ATXN viability)
Cc1cc(=O)c2c(=O)[nH][nH]c2[nH]1	none (no result: ATXN2 expr inh)
N#Cc1ccc(Oc2ccc(NC(=O)C3CC=CCC3C(=O)O)cc2)cc1 (stereo unspecified)	ATXN viability inconclusive, TDP1 cell noCPT inconclusive (no result: ATXN2 expr inh)
C=CC[C@H](CC(=O)N(CCO)Cc1ccccc1)C(=O)N[C@H](COC(=O)[C@@H](CC=C)CC(=O)OC(C)(C)C)Cc1c[nH]c2ccccc12	TGFb SMAD3 inh inconclusive, TDP1 cell CPT 23µM, ATXN viability 13µM, TDP1 cell noCPT 16µM, ATXN2 expr inh 22µM
Cc1ccc(S(=O)(=O)N2CCCOC2CNC(=O)C(=O)NCc2ccccn2)cc1 (stereo unspecified)	none
CCN(CC(=O)NCc1ccc(F)cc1)C(=O)CCNS(=O)(=O)c1cccc(C)c1	none
COc1ccc(CCC(=O)NC2CC(=O)N(c3ccc(C)cc3)C2)cc1 (stereo unspecified)	none (no result: ATXN viability, ATXN2 expr inh)
CCOC(=O)N1CCN(Cc2nc3cc(NC(=O)c4ccc(OC)cc4)ccc3n2C(C)C)CC1	TGFb SMAD3 inh inconclusive, TDP1 cell CPT 4.11µM, TDP1 cell noCPT inconclusive (no result: ATXN viability, ATXN2 expr inh)
CCS(=O)(=O)c1ncc(N(Cc2cccc(F)c2)Cc2ccco2)c(C(=O)Nc2ccccc2Cl)n1	TDP1 cell CPT inconclusive, TDP1 cell noCPT 6.5µM
C[C@H](CO)N1C[C@H](C)[C@H](CN(C)C(=O)CC2CC2)Oc2cc(Br)ccc2S1(=O)=O	none
N#CC1=C(N)Oc2c(ccc3ccccc23)C1c1ccsc1 (stereo unspecified)	TGFb SMAD3 inh inconclusive, TDP1 cell CPT 0.82µM, ATXN viability inconclusive, TDP1 cell noCPT 0.58µM
O=C(N/N=C/c1ccc(-c2cccc([N+](=O)[O-])c2)o1)c1ccc([N+](=O)[O-])cc1	TDP1 cell CPT inconclusive, TDP1 cell noCPT 16µM
S=C(Nc1cccc(Cl)c1)N(CCCN1CCCC1)Cc1cccn1Cc1ccc(Cl)cc1	HepG2 tox 25µM, TGFb SMAD3 inh inconclusive, TDP1 cell CPT inconclusive, ATXN viability 28µM, TDP1 cell noCPT 18µM, ATXN2 expr inh 32µM
COc1ccc2c(c1)[nH]c1c(N3CCN(Cc4ccc5c(c4)OCO5)CC3)ncnc12	TGFb SMAD3 inh 20µM, TDP1 cell CPT 2.3µM, ATXN viability 10µM, TDP1 cell noCPT 1.6µM, ATXN2 expr inh 14µM
O=C(CN1CCN(C(=O)CNC(=O)c2ccc3c(c2)OCO3)CC1)Nc1cccc(F)c1	none (no result: ATXN2 expr inh)
Cc1ccc2c(c1)c1c(c(=O)n(-c3ccccc3C)c(=O)n1Cc1cccc(F)c1)n2C	TGFb SMAD3 inh inconclusive, TDP1 cell CPT 13µM, TDP1 cell noCPT 9.2µM
COc1cccc(CNC(=O)CCc2c(C)c3cc4c(C)coc4c(C)c3oc2=O)c1	TDP1 cell CPT inconclusive, TDP1 cell noCPT inconclusive (no result: ATXN viability, ATXN2 expr inh)
O=C(N/N=C/c1cc(Br)ccc1O)C(=O)Nc1ccccc1OC(F)(F)C(F)F	TGFb SMAD3 inh inconclusive, TDP1 cell CPT 5.01µM, TDP1 cell noCPT 2.82µM, ATXN2 expr inh 3.16µM
CC1CCC2=C1C[C@H](C(C)(C)O)CC[C@@H]2C (stereo partly specified)	none (no result: HepG2 tox, TGFb SMAD3 inh, ATXN viability, ATXN2 expr inh)
CCC(=O)NNC(=S)NC(=O)c1ccc(C)cc1	TGFb SMAD3 inh inconclusive, TDP1 cell CPT inconclusive, TDP1 cell noCPT 10µM, ATXN2 expr inh inconclusive
O=C(CCN=C1NS(=O)(=O)c2ccccc21)OCc1cccc(Cl)c1	TDP1 cell noCPT inconclusive
Cc1ccc(C(=O)N2CCN(S(=O)(=O)c3ccc(C)cc3)CC2)cc1	none
Cc1cc(C)c2nc(SCC(=O)N3CC(=O)Nc4ccccc43)c(C#N)cc2c1	TGFb SMAD3 inh inconclusive, TDP1 cell CPT 1.3µM, TDP1 cell noCPT 1.3µM
COc1ccc(Cc2noc(=O)[nH]2)cc1	none (no result: ATXN2 expr inh)
O=C(C[n+]1ccc(C(=O)c2ccccc2)cc1)Nc1cccc([N+](=O)[O-])c1	TDP1 cell CPT 21µM, TDP1 cell noCPT 16µM (no result: HepG2 tox, TGFb SMAD3 inh)
